# From PubChem BioAssay (EPA / NIEHS)
# Active and inactive are the calls of the source. Rule for the calls: active = hit-call score of the fitted dose curve at least 0.9, where 1 is the maximum; inactive = score below 0.9.
# Read-out: Peroxisomal acyl-coenzyme A oxidase 1 (ACOX1) gene, ACOX1 (gene 51)
# Assay: LTEA_HepaRG_ACOX1: Life Technologies and Expression Analysis (LTEA) Assay for Peroxisomal acyl-coenzyme A oxidase 1 (ACOX1) gene using HepaRG (AID 2283467)
# Settings: mRNA level, 48 h; actives raise or lower the signal
# Procedure: LTEA_HepaRG is a cell based, multiplexed-readout assay that uses HepaRG, a human liver cell line, with measurements taken at 48 hours after chemical dosing on a 96-well plate.LTEA_HepaRG_ACOX1 is one of 102 assay component(s) measured in the LTEA HepaRG cell culture assay. It is a marker of Steatosis.Data from the assay component LTEA_HepaRG_ACOX1 was analyzed into 1 endpoint. This assay endpoint, LTEA_HepaRG_ACOX1, was analyzed with bidirectional fitting relative to DMSO as the negative control and baseline of activity. Using a type of inducible reporter, measures of mRNA induction for gain or loss-of-signal activity can be used to understand regulation of transcription factor activity. To generalize the intended target to other relatable targets, this assay endpoint is annotated to the oxidase intended target family, where the subfamily is steatosis.
# A total of 1060 chemcials from the ToxCast library were tested in eight-point concentration-response experiments. Cell culture and cytotoxicity assays were conducted at Thermo Fisher Scientific's Custom Services facility (Madison, WI). A single lot of human HepaRG cells (Thermo Fisher Scientific, Frederick, MD) was used for the cell culture experiments. 96-well format collagen type I coated plates of human HepaRG cells were prepared using established methods. Briefly, cryopreserved HepaRG cells were thawed, plated at a density of approximately 100,000 cells/well in HepaRG Thaw, Plate, and General Purpose media (HPRG770, Thermo Fisher Scientific), and incubated for 48 hours. 0.5% DMSO was selected as vehicle control to balance the requisite need of DMSO in HepaRG cultures to maintain differentiation (for example, baseline metabolism, proportions of hepatocytes vs. cholangiocytes), while enabling further hepatic receptor pathway activation (for example, PXR and CAR) in response to chemical exposure. 48 hours after plating, the culture medium was replaced with HepaRG Serum-Free Incudtion Media. Cells were exposed to each test chemical in duplicate and maintained in CO2 incubators for another 48 hours. Chemical plates were thawed to room temperature and 200x concentrations of treatment groups were prepared. 8-point conentration-reponse curves were made with the highest exposure at 100 uM, followed by half-log dilutions, all in 0.5% DMSO. Each test plate contained variouse controls, induction positive controls (1mM phenobarbital), cytotoxicity positive controls ([…] aflatoxin B1), vehicle controls (0.5% DMSO), and total lysis controls (0.5% DMSO). Cell morphology images were taken using an Essen IncuCyte FLR automated microscope, with six 96-well plates imaged in about 24 minutes. Images were captured and exported and JPEG files. Spent culture media was transfered to black-well plates for the LDH assay, and remaining media was sorted at -80 C for later use. Cells were treated with RLT buffer and frozen until shipped for gene expression analysis. Total RNA was isolated from the cell suspension in 75 uL of Buffer RLT (Qiagen, Germantown, MD 20874) by Quintiles/Expression Analysis (Durham, NC) using a custom isolation procedure. Total RNA from each plate well was transferred to a preamplification plate. Fluidigm's 96.96 Dynamic ArrayTM (Fluidigm, Amsterdam, the Netherlands) technology was used for gene expression analyses by quantitative reverse transcription polymerase chain reaction (qRT-PCR, performed by Quintiles/Expression Analysis, Durham, NC)89. Standard TaqManTM Assays (Applied Biosystems/ThermoFisher Scientific, Foster City, CA) were used to assess the expression of 93 genes selected based on their selectivity and sensitivity to important hepatic receptors known to be modulated by environmental chemicals; importance in human hepatocyte functionality; and hepatotoxicity. […]
Structure (SMILES),outcome,AC50
O=C(Nc1ccccc1)c1ccccc1I,inactive,–
Clc1ccc(Cl)c(Cl)c1,inactive,–
c1ccc2c(c1)oc1ccccc12,inactive,–
CC(C)(C)OOC(=O)c1ccccc1,inactive,–
c1ccc(NNc2ccccc2)cc1,inactive,–
CCCCCCCCn1sccc1=O,–,83.8 µM (active)
C[C@]12C=CC3=C4CCC(=O)C=C4CC[C@H]3[C@@H]1CC[C@@H]2O,inactive,–
Cc1cc(N=Nc2ccccc2C)ccc1N,–,2.57 µM (active)
CC(C)COC(=O)c1ccccc1C(=O)OCC(C)C,inactive,–
CCCSC(=O)N(CCC)CCC,inactive,–
CO[C@@H]1[C@H](OC(=O)NC(=O)CCl)CC[C@]2(CO2)[C@H]1[C@@]1(C)O[C@@H]1CC=C(C)C,inactive,–
C[N+](C)(C)CC1CO1 (stereo not given),inactive,–
c1ccc(C2CO2)cc1 (stereo not given),inactive,–
CCN(CC)N=O,inactive,–
CCN(CC)CCO,inactive,–
OCCCl,inactive,–
[Cl-].[Cl-].[Hg+2],inactive,–
Nc1ccc(Cl)cc1N,–,27 µM (active)
ClC1=C(Cl)[C@]2(Cl)[C@H]3[C@H]([C@@H]4C=C[C@H]3C4)[C@@]1(Cl)C2(Cl)Cl,inactive,–
O=C(N[C@H](c1ccccc1)[C@@H]1CN2CCC1CC2)c1c(Cl)ccc(C(F)(F)F)c1Cl,–,70.3 µM (active)

Structure (SMILES),outcome,AC50
Nc1ccc(Oc2ccc(N)cc2)cc1,inactive,–
c1ccc(N=Nc2ccccc2)cc1,inactive,–
O=P(OCCCl)(OCCCl)OCCCl,inactive,–
CCCCC(CC)COC(=O)c1ccc(C(=O)OCC(CC)CCCC)c(C(=O)OCC(CC)CCCC)c1 (stereo not given),inactive,–
Cn1cc(-c2ccccc2)c(=O)c(-c2cccc(C(F)(F)F)c2)c1,inactive,–
Cc1ccc([N+](=O)[O-])cc1,inactive,–
c1ccc2c(c1)-c1cccc3cccc-2c13,inactive,–
CC(C)(O)c1cnn2c(-c3ccc(F)c(-c4c(F)cccc4C#N)c3)cnc2n1,–,0.00316 µM (active)
O=[N+]([O-])C(Br)(CO)CO,inactive,–
CCCCCCCCCCCCCN1CC(C)OC(C)C1 (stereo not given),inactive,–
CN(C)C(=O)Nc1ccc(Cl)cc1,inactive,–
COP(=S)(OC)SCN1C(=O)c2ccccc2C1=O,inactive,–
COC(=O)c1ccccc1N,inactive,–
O=C(O)C1C2CCC(O2)C1C(=O)O (stereo not given),inactive,–
Clc1ccc(C(c2ccc(Cl)cc2)C(Cl)(Cl)Cl)cc1,inactive,–
Nc1cc(Cl)cc(C(=O)O)c1Cl,inactive,–
N#CC(Br)(Br)C(N)=O,inactive,–
CCCCOC(=O)c1ccccc1C(=O)OCc1ccccc1,inactive,–
[As]#[In],inactive,–
CC(C)(C)C(O)(CCc1ccc(Cl)cc1)Cn1cncn1 (stereo not given),inactive,–
